The source of these data is PubChem BioAssay (NCATS).

Each structure is given as a SMILES string. Results filed as inconclusive are left out. Active and inactive are the calls of the source. Unless noted, calls come from the whole dose curve; as a rule, active = well fitted curve in the direction sought with a large enough effect; inconclusive = small, poorly fitted or top-dose-only effect, or another doubt; inactive = no such curve, though single readings can be large; an effect the other way counts as inactive or inconclusive.

The target in experiment [1] is Ubiquitin carboxyl-terminal hydrolase 2 (Homo sapiens) (UniProt O75604). As to the kind of experiment: qHTS Validation Assay for Inhibitors of Ubiquitin-specific Protease USP2a Using CHOP2 as the Reporter (AID 463106). Note: potency is the fitted concentration of half-maximal effect. The procedure, abridged:
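Readout was coupled fluorescence (Ex 485/Em 531 nm), read 60 min after adding 25 nM final Ub-CHOP2 and 25 nM reporter substrate. Beforehand, 10 nM final USP2 core had 30 min at RT with compound in pH 8.0 buffer. Curves were fitted after normalization to NEM and flagged for artifacts using time-zero reads.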
On the technique in general: In qHTS, concentration-response curves come from the screen itself.

Experiment [2] addresses DNA polymerase III PolC-type (Bacillus subtilis (strain 168)) (UniProt P13267). Nature of the experiment: qHTS Validation Assay for the Inhibitors of DNA Replication in Gram-Positive Bacteria (AID 485295). Note: potency is the fitted concentration of half-maximal effect. The method in brief:
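Primed replication of single-stranded M13Gori by a four-protein B. subtilis holoenzyme is measured at room temperature. Double-stranded product is quantified by PicoGreen fluorescence after an EDTA stop; inhibition is scaled between DMSO and EDTA controls.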

Experiment [3] concerns the target Tumor susceptibility gene 101 protein (Homo sapiens) (UniProt Q99816). Nature of the experiment: qHTS Validation Assay for Iinhibitors of HIV-1 Budding by Blocking the Interaction of PTAP/TSG101 (AID 485342; calls by dose curve). The procedure, abridged: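 Fluorescence anisotropy measured PTAP-Tsg101 interaction. Final concentrations were 10 uM protein domain and 50 nM labeled peptide, equilibrated 20 min at room temperature.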

The nature of experiment [4]: qHTS Validation Assay to Find Inhibitors of Chronic Active B-Cell Receptor Signaling (AID 485345; active = well fitted curve in the direction sought with a large enough effect in the main read-out, with a control signal flat, not every such curve was filed as active). The procedure, abridged: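 Read-out: ratio of filter-corrected green (IkappaBalpha fusion) to red (native) luciferase signal in doxycycline-induced TMD8 cells after 4 h at 37C. Titration spanned 46 uM–3 nM; Data were normalised to basal cells and 10 uM MG-132 wells.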
For experiment [5], the target named is Beta-2 adrenergic receptor (Homo sapiens) (UniProt P07550). Nature of the experiment: qHTS validation assay of beta-arrestin-biased ligands of beta2-adrenergic receptor (AID 485366). The procedure, abridged:
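Screening used a titration range of up to 46 microM in a beta-arrestin recruitment Tango luciferase assay. Cells in 1% FBS medium were treated 18 hr at 37 degrees C, and luminescence was normalized to %Activity.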

Experiment [6] concerns the target ATP-dependent 6-phosphofructokinase (Trypanosoma brucei brucei) (UniProt O15648). Nature of the experiment: qHTS Validation Assay to Find Inhibitors of T. brucei phosphofructokinase (AID 485368). Note: potency is the fitted concentration of half-maximal effect. The procedure, abridged: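 PFK-generated ADP was measured after 45 min at room temperature using ADP-Glo. The reaction contained 0.5 mM F6P and 0.1 mM ATP.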
The target in experiment [7] is Thioredoxin reductase 1, cytoplasmic (Rattus norvegicus) (UniProt O89049). As to the kind of experiment: qHTS Assay for Substrates of Mammalian Selenoprotein Thioredoxin Reductase 1 (TrxR1) (AID 488772).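 Note: series mostly up to about 57 µM; a drop in NADPH fluorescence below the no-compound background marks a TrxR1 substrate.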 The method in brief:
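In this dual-purpose format, potential substrates are identified from the first fluorescence read after selenite addition, not from the 8-minute delta. Rat enzyme is preincubated with NADPH and then with compound at ~22 deg C.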

Experiment [8] shares this target. As to the kind of experiment: qHTS Assay for Inhibitors of Mammalian Selenoprotein Thioredoxin Reductase 1 (TrxR1) (AID 488773). Note: nearly all actives have a fitted effect of over 40% in size. Note: potency is the fitted concentration of half-maximal effect. The following applies: Potency: inhibition. The procedure, abridged:
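Inhibition is scored from the loss of NADPH fluorescence between first and last reads of an 8-min kinetic run. Selenite (400 uM) was the substrate, added after 15 min compound preincubation at room temperature.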

The nature of experiment [9]: Validation screen for inhibitors of Lassa infection (AID 463096; calls by dose curve; note: potency is the fitted concentration of half-maximal effect).
Experiment [10] in a line: Validation screen for small molecules that induce DNA re-replication in MCF 10A normal breast cells (AID 463097). Note: nearly all actives have a fitted effect of over 60% in size. Note: potency is the fitted concentration of half-maximal effect. The method in brief:
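DNA re-replication was detected as a rise in nuclei with elevated Hoechst fluorescence after a 48 hr compound exposure of MCF 10A cells at 37 C.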

Sequence of Thioredoxin reductase 1, cytoplasmic (Rattus norvegicus) (O89049 whole entry, looked up): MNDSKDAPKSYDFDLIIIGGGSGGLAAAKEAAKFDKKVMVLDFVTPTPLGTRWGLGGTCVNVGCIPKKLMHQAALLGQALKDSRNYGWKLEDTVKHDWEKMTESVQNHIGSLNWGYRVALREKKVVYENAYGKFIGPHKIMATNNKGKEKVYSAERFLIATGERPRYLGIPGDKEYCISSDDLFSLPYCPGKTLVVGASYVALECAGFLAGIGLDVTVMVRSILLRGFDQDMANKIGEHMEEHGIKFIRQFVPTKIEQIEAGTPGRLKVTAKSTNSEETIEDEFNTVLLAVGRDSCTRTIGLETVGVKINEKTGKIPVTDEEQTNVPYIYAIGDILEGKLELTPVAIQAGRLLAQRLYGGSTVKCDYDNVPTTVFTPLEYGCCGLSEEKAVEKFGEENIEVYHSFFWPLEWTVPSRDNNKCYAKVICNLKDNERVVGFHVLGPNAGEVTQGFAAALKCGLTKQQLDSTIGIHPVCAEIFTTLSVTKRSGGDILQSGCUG
Sequence of DNA polymerase III PolC-type (Bacillus subtilis (strain 168)) (P13267 whole entry, looked up): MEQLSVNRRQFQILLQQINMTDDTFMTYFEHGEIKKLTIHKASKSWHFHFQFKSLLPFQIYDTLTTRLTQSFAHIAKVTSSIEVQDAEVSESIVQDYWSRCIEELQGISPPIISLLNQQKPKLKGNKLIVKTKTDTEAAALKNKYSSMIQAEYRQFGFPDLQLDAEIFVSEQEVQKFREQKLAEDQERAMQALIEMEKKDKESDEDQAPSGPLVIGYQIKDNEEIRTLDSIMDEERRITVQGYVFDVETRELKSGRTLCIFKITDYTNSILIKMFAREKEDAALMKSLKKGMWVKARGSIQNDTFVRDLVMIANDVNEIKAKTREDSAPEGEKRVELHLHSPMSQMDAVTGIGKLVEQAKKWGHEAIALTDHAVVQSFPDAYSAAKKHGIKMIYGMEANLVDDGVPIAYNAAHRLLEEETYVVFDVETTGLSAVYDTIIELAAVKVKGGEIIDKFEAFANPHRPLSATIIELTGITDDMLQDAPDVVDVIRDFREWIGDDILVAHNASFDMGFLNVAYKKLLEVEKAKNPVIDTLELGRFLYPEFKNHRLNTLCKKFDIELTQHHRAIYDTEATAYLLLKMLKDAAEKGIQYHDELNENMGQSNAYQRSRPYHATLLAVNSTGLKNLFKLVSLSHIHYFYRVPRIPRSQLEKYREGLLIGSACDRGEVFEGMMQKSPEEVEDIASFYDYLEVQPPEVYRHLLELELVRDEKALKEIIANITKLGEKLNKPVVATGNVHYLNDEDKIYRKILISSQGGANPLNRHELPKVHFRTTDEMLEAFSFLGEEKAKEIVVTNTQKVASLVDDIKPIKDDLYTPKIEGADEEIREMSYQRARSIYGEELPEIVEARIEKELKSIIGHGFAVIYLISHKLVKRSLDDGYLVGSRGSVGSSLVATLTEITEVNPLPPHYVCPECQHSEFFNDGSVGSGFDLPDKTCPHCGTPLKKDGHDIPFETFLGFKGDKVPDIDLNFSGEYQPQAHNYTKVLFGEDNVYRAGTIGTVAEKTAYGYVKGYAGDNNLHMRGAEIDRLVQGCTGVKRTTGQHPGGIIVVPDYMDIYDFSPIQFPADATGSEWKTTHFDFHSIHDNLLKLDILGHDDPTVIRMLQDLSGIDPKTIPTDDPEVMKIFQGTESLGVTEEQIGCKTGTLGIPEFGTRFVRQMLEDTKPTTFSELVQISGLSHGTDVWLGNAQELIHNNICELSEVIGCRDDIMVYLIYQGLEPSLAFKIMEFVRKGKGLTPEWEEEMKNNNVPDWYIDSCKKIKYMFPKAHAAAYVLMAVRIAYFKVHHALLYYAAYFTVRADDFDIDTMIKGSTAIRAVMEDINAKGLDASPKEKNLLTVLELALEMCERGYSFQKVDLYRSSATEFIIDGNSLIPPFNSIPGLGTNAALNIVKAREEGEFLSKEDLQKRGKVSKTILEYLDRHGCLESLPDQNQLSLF
Sequence of Beta-2 adrenergic receptor (Homo sapiens) (P07550 whole entry, looked up): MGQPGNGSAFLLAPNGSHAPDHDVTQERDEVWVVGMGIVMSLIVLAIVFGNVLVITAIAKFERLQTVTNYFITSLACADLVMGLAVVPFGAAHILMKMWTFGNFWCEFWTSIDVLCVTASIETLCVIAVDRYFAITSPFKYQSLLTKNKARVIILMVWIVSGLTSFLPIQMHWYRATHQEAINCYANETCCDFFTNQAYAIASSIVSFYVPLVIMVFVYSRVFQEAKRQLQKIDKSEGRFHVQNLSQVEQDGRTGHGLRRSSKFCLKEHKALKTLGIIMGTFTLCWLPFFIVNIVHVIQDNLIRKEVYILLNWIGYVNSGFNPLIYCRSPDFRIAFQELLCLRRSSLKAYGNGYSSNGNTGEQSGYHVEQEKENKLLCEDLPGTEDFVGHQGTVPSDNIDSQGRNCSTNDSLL
Sequence of Ubiquitin carboxyl-terminal hydrolase 2 (Homo sapiens) (O75604 whole entry, looked up): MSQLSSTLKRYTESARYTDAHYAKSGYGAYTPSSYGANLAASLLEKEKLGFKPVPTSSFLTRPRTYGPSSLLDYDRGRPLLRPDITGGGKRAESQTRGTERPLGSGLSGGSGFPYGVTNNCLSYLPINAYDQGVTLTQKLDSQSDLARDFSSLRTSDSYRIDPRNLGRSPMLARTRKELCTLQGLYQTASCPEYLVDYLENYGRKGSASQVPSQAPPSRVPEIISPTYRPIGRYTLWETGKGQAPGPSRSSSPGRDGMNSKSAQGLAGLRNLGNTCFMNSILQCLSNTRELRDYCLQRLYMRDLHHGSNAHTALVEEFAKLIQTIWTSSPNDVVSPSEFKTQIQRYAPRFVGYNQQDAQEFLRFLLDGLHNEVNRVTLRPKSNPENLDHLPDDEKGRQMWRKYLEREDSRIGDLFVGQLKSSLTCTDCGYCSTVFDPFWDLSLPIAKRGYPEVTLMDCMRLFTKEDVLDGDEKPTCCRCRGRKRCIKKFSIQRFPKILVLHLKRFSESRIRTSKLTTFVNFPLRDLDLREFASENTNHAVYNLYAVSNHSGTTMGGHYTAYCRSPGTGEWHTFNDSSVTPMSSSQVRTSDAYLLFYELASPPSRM
Sequence of ATP-dependent 6-phosphofructokinase (Trypanosoma brucei brucei) (O15648 whole entry, looked up): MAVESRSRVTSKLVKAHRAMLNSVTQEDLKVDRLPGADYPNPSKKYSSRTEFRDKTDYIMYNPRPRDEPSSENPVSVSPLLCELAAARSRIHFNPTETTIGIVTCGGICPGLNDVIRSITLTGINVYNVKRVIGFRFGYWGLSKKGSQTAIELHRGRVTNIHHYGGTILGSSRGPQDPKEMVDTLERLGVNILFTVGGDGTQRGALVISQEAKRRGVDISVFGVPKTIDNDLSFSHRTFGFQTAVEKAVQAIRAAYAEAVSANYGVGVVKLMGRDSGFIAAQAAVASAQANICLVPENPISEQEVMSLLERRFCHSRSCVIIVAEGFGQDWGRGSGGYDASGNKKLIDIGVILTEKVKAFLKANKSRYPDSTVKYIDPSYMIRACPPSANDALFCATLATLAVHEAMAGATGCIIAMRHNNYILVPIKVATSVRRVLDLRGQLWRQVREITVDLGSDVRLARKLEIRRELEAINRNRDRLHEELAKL
Sequence of Tumor susceptibility gene 101 protein (Homo sapiens) (Q99816 whole entry, looked up, the tested form may be a part): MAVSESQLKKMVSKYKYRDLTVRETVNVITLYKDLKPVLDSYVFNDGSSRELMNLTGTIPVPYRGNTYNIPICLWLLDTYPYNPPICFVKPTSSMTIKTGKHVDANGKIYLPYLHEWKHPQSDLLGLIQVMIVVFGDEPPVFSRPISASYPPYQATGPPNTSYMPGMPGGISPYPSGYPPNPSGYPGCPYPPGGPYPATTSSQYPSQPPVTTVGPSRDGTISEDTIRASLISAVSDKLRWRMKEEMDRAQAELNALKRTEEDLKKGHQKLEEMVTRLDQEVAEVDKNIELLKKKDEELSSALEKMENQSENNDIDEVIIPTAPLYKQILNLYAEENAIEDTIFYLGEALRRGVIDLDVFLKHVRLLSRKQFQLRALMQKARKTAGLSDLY

Consider `CCCN1CCC[C@@H]2Cc3[nH]ncc3C[C@H]21`, for which the Potency entry in experiment [1], in experiment [2], in experiment [6] and in experiment [8] was “inactive” each time. Moreover, the outcome in experiment [3], in experiment [4], in experiment [5] and in experiment [7] was inactive.
Take `COc1ccc(C(CN(C)C)C2(O)CCCCC2)cc1` (stereo not given): the Potency entry in experiment [1], in [2] and in [8] was “inactive” each time. Further, the result in experiment [3], in experiment [4], in experiment [5] and in [7] was inactive. Besides, in experiment [6], the Potency was 5.36 µM (active).
`CC(=O)[C@H]1CC[C@H]2[C@@H]3CC[C@H]4C[C@H](O)CC[C@]4(C)[C@H]3C(=O)C[C@]12C`: the Potency entry in experiment [9], in experiment [10], in [1], in experiment [2], in experiment [6] and in [8] was “inactive” throughout. Also, the result in experiment [3], in experiment [4], in experiment [5] and in experiment [7] was inactive.
Consider `Cc1cccc(C)c1NC1=NCCCS1`, for which the Potency entry in experiment [9], in experiment [10], in experiment [1], in experiment [2], in [6] and in [8] was “inactive” throughout. Besides, the result in experiment [3], in experiment [4], in experiment [5] and in experiment [7] was inactive.
With `Cc1cc2c(C(C)C)c(O)c(O)c(C=O)c2c(O)c1-c1c(C)cc2c(C(C)C)c(O)c(O)c(C=O)c2c1O`, the results for the Potency in experiment [1], in experiment [2] and in [8] were 5.21 µM (active), 10.6 µM (active) and 15 µM (active), respectively.
In the case of `CC(CCc1ccccc1)NC(C)C(O)c1ccc(O)cc1` (stereo not given), the Potency entry in experiment [9], in [10], in [1], in experiment [2], in experiment [6] and in [8] was “inactive” each time. For the same compound, the compound was called inactive in experiment [3], in [4], in experiment [5] and in experiment [7].
On to `Cc1cccc(C)c1NC(=O)CN1CCCC1=O`, for which the Potency result in [1], in experiment [2], in [6] and in experiment [8] was “inactive” throughout. In addition, the call in [3], in experiment [4], in experiment [5] and in experiment [7] was inactive.
As to `CCC1(C2=NCCN2)Cc2ccccc2O1` (stereo not given), the Potency entry in experiment [9], in [10], in experiment [1], in experiment [2], in [6] and in [8] was “inactive” in each case. Moreover, the call in [3], in [4], in [5] and in experiment [7] was inactive.
On to `O=c1c(O)c(-c2ccc(O)c(O)c2)oc2cc(O)cc(O)c12`, for which the Potency entry in experiment [9] was “inactive”. Besides, the Potency in [2] was 10.6 µM (active); in experiment [6] it was 6.75 µM (active).
On to `COC[C@H]1OC(=O)c2coc3c2[C@@]1(C)C1=C(C3=O)C2CCC(=O)[C@@]2(C)C[C@H]1OC(C)=O` (stereo not given in full), for which the Potency result in experiment [1], in [2] and in [6] was “inactive” each time. Also, the compound was classed as inactive in experiment [3], in experiment [5] and in experiment [7]. The Potency in [8] is 11.9 µM (active).
As to `NCC(CC(=O)O)c1ccc(Cl)cc1` (stereo not given), the Potency result in experiment [9], in [10], in experiment [1], in [2] and in experiment [8] was “inactive” each time. Moreover, the call in experiment [3], in experiment [4], in [5] and in experiment [7] was inactive.
For `O=c1[nH]c2ccccc2n1CCCN1CCC(n2c(=O)[nH]c3cc(Cl)ccc32)CC1`, the Potency entry in experiment [9], in [1], in experiment [2] and in [8] was “inactive” each time. Also, the compound was classed as inactive in [3], in experiment [5] and in experiment [7].
Consider `COc1ccccc1N1CCNCC1`, for which the Potency result in [9], in experiment [10], in experiment [1] and in [2] was “inactive” each time. For the same compound, the compound was classed as inactive in [3], in [4], in experiment [5] and in [7].
For `CC(=O)[C@H]1CC[C@H]2[C@@H]3CC[C@H]4C[C@](C)(O)CC[C@]4(C)[C@H]3CC[C@]12C`, the Potency entry in experiment [1], in experiment [2], in [6] and in [8] was “inactive” throughout. In addition, the compound was called inactive in experiment [3], in experiment [4], in experiment [5] and in [7].
Take `C=C(C)[C@H]1Cc2c(ccc3c2O[C@@H]2COc4cc(OC)c(OC)cc4[C@@H]2C3=O)O1`: the Potency in experiment [9] is 5.62 µM (active); in experiment [10], 1.41 µM (active). Further, the Potency entry in experiment [1], in experiment [2] and in experiment [8] was “inactive” in each case. The result in experiment [3], in experiment [5] and in [7] was inactive.
In the case of `CNCCC(Oc1ccc(C(F)(F)F)cc1)c1ccccc1` (stereo not given), the Potency result in experiment [6] is “inactive”.
Turning to `C[C@@H]1O[C@@H](O[C@H]2C[C@@H](O)[C@]3(CO)[C@H]4[C@H](O)C[C@]5(C)[C@@H](C6=CC(=O)OC6)CC[C@]5(O)[C@@H]4CC[C@]3(O)C2)[C@H](O)[C@H](O)[C@H]1O`, the Potency result in [1], in [2], in experiment [6] and in [8] was “inactive” in each case. The compound was called inactive in experiment [3], in [4], in [5] and in [7].
`Cc1ccc(S(=O)(=O)N[C@@H](CCCCN)C(=O)CCl)cc1`: the Potency result in [9], in experiment [10], in [1] and in [2] was “inactive” each time. Besides, the outcome in experiment [3], in experiment [5] and in experiment [7] was inactive.
As to `CC(C)=CCOc1c2occc2cc2ccc(=O)oc12`, the Potency entry in experiment [1], in experiment [2] and in experiment [8] was “inactive” in each case. Further, the compound was called inactive in experiment [3], in experiment [4], in [5] and in [7].
`Fc1ccc(C(OCCN2CCN(CCCc3ccccc3)CC2)c2ccc(F)cc2)cc1`: the Potency in [10] was 12.6 µM (active). Also, the Potency result in experiment [1], in [2], in [6] and in experiment [8] was “inactive” each time. The call in [3], in experiment [5] and in [7] was inactive.
Take `CC[C@@H](CO)NC(=O)[C@@H]1C=C2c3cccc4c3c(cn4C)C[C@H]2N(C)C1`: the Potency result in experiment [1] and in [6] was “inactive” throughout. Besides, the Potency in experiment [2] is 16.8 µM (active); in experiment [8] it was 10.6 µM (active). The result in [3], in experiment [5] and in [7] was inactive.
For `CC[C@@H](CO)NC(=O)[C@@H]1C=C2c3cccc4[nH]cc(c34)C[C@H]2N(C)C1`, the outcome in [3], in experiment [4], in experiment [5] and in [7] was inactive.
In the case of `O=c1[nH]c2ccccc2n1C1CCN(CCCC(c2ccc(F)cc2)c2ccc(F)cc2)CC1`, the Potency entry in [1], in experiment [6] and in experiment [8] was “inactive” each time. In addition, the compound was called inactive in experiment [3], in experiment [5] and in experiment [7].
